Data taken from PubChem BioAssay AID1159580 (chemical genetic matrix, 2015).
Where “and” joins values, the source holds several entries; their conditions need not be identical. Equal values may be shown once. In all, about 5,500 compounds went through this assay and about 2,000 (36%) were called active. Not shown: some 18% with an inconclusive outcome. Rule as the data show it: active = normalized growth mostly below about 0.91 (no sharp cut-off); inconclusive = no clear call, values can overlap the other calls; inactive = mostly above about 0.92. Some of the results follow.

Assay: chemical genetic growth profiling, strain panel (AID 1159580);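 also: tested at 20 µM; growth read once vehicle control cultures reached saturation at 30 °C; 1 = growth at the plate median or of vehicle wells; lower values mean less growth of the strain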
Conditions: S. cerevisiae deletion strains, growth OD

Measured: normalized growth

O=C(O)C1(O)C[C@@H](O)C(O)[C@H](O)C1 (stereo partly drawn)
inactive: locus YAL021C, strain ccr4, stronger effect = lower value 0.984 | locus YAL026C, strain drs2, stronger effect = lower value 0.985 | locus YAL030W, strain snc1, stronger effect = lower value 0.987 | locus YBL061C, strain skt5, stronger effect = lower value 0.968 | locus YBR009C, strain hhf1, stronger effect = lower value 1 | locus YBR021W, strain FUR4, stronger effect = lower value 1.01 | locus YBR023C, strain chs3, stronger effect = lower value 0.97 | locus YBR171W, strain sec66, stronger effect = lower value 0.983 | locus YBR229C, strain ROT2, stronger effect = lower value 1 | locus YBR231C, strain swc5, stronger effect = lower value 0.983 | locus YBR279W, strain paf1, stronger effect = lower value 0.985 | locus YCL011C, strain gbp2, stronger effect = lower value 0.978 | locus YCL016C, strain dcc1, stronger effect = lower value 0.973 | locus YCL029C, strain bik1, stronger effect = lower value 1.03 | locus YCL069W, strain vba3, stronger effect = lower value 0.988 | locus YCR088W, strain abp1, stronger effect = lower value 0.979 | locus YDL005C, strain med2, stronger effect = lower value 0.957 | locus YDL035C, strain GPR1, stronger effect = lower value 0.99 | locus YDL040C, strain nat1, stronger effect = lower value 0.979 | locus YDL074C, strain BRE1, stronger effect = lower value 1.04 | locus YDL101C, strain DUN1, stronger effect = lower value 1.01 | locus YDL185W, strain tfp1, stronger effect = lower value 1.02 | locus YDL192W, strain arf1, stronger effect = lower value 1.02 | locus YDR001C, strain nth1, stronger effect = lower value 0.975 | locus YDR069C, strain doa4, stronger effect = lower value 0.993 | locus YDR101C, strain arx1, stronger effect = lower value 1.02 | locus YDR137W, strain rgp1, stronger effect = lower value 0.996 | locus YDR150W, strain NUM1, stronger effect = lower value 1.01 | locus YDR159W, strain sac3, stronger effect = lower value 1 | locus YDR162C, strain NBP2, stronger effect = lower value 1.02 | locus YDR195W, strain ref2 0.959 | locus YDR297W, strain sur2, stronger effect = lower value 0.995 | locus YDR318W, strain mcm21, stronger effect = lower value 0.997 | locus YDR334W, strain swr1, stronger effect = lower value 0.962 | locus YDR335W, strain msn5, stronger effect = lower value 0.978 | locus YDR388W, stronger effect = lower value 1.01 | locus YDR392W, strain spt3, stronger effect = lower value 0.994 | locus YDR502C, strain sam2, stronger effect = lower value 1.01 | locus YEL003W, strain gim4, stronger effect = lower value 0.983 | locus YEL037C, strain rad23, stronger effect = lower value 0.98 | locus YEL061C, strain CIN8 (second series), stronger effect = lower value 0.98 | locus YEL061C, strain CIN8, stronger effect = lower value 1.01 | locus YER015W, strain faa2, stronger effect = lower value 0.975 | locus YER016W, strain bim1, stronger effect = lower value 0.967 | locus YER110C, stronger effect = lower value 1.02 | locus YER111C, strain swi4, stronger effect = lower value 0.966 | locus YER155C, strain BEM2 (second series), stronger effect = lower value 0.969 | locus YER155C, strain BEM2, stronger effect = lower value 1 | locus YER167W, strain BCK2, stronger effect = lower value 0.996 | locus YFR010W, strain ubp6, stronger effect = lower value 0.992 | locus YGL078C, strain dbp3, stronger effect = lower value 0.998 | locus YGL086W, strain mad1, stronger effect = lower value 1.05 | locus YGL167C, strain pmr1, stronger effect = lower value 0.976 | locus YGL173C, strain kem1, stronger effect = lower value 0.973 | locus YGL227W, strain vid30, stronger effect = lower value 0.979 | locus YGL240W, strain doc1, stronger effect = lower value 0.975 | locus YGL248W, strain PDE1, stronger effect = lower value 1 | locus YGL253W, strain hxk2, stronger effect = lower value 0.989 | locus YGR135W, strain pre9, stronger effect = lower value 1.01 | locus YGR229C, strain SMI1, stronger effect = lower value 1.02 | locus YGR252W, strain gcn5, stronger effect = lower value 0.954 | locus YHR013C, strain ard1, stronger effect = lower value 0.964 | locus YHR027C, strain rpn1, stronger effect = lower value 0.994 | locus YHR030C, strain SLT2, stronger effect = lower value 1.01 | locus YHR079C, strain IRE1 (second series), stronger effect = lower value 1.01 | locus YHR079C, strain IRE1, stronger effect = lower value 1 | locus YHR094C, strain hxt1, stronger effect = lower value 1.01 | locus YHR129C, strain ARP1, stronger effect = lower value 1.01 | locus YHR142W, strain chs7, stronger effect = lower value 0.982 | locus YHR200W, strain rpn10, stronger effect = lower value 1.01 | locus YIL066C, strain RNR3, stronger effect = lower value 1.01 | locus YIL073C, strain SPO22, stronger effect = lower value 1.06 | locus YIL125W, strain kgd1, stronger effect = lower value 1.02 | locus YIR030C, strain dcg1, stronger effect = lower value 1.01 | locus YJL092W, strain hpr5, stronger effect = lower value 0.979 | locus YJL095W, strain BCK1 (second series), stronger effect = lower value 0.997 | locus YJL095W, strain BCK1, stronger effect = lower value 0.993 and 1 | locus YJL115W, strain asf1, stronger effect = lower value 0.974 | locus YJL129C, strain trk1, stronger effect = lower value 0.984 | locus YJL134W, strain LCB3, stronger effect = lower value 1.01 | locus YJL154C, strain vps35, stronger effect = lower value 0.971 | locus YJL164C, strain tpk1, stronger effect = lower value 0.981 | locus YJL166W, strain qcr8, stronger effect = lower value 1.01 | locus YJL168C, strain set2, stronger effect = lower value 1.01 | locus YJL187C, strain SWE1 (second series), stronger effect = lower value 1.01 | locus YJL187C, strain SWE1, stronger effect = lower value 0.98 | locus YJR043C, strain POL32, stronger effect = lower value 1.01 | locus YJR066W, strain TOR1, stronger effect = lower value 0.957 | locus YKL009W, strain mrt4, stronger effect = lower value 1.01 | locus YKL068W, stronger effect = lower value 1.01 | locus YKL085W, strain MDH1 (second series), stronger effect = lower value 1.01 | locus YKL085W, strain MDH1, stronger effect = lower value 1.01 | locus YKL160W, strain elf1, stronger effect = lower value 0.978 | locus YKR001C, strain vps1, stronger effect = lower value 1.04 | locus YKR026C, strain gcn3, stronger effect = lower value 0.986 | locus YKR091W, strain srl3, stronger effect = lower value 0.986 | locus YLL001W, strain dnm1, stronger effect = lower value 0.962 | locus YLL026W, stronger effect = lower value 0.978 | locus YLL041C, strain sdh2, stronger effect = lower value 1 | locus YLR027C, strain aat2, stronger effect = lower value 0.981 | locus YLR039C, strain RIC1, stronger effect = lower value 1.07 | locus YLR058C, strain SHM2, stronger effect = lower value 1.01 | locus YLR102C, strain apc9, stronger effect = lower value 1.01 | locus YLR113W, strain HOG1, stronger effect = lower value 1.02 | locus YLR221C, strain rsa3, stronger effect = lower value 0.987 | locus YLR258W, strain gsy2, stronger effect = lower value 0.973 | locus YLR262C, strain YPT6 (second series), stronger effect = lower value 1.04 | locus YLR262C, strain YPT6, stronger effect = lower value 1.1 | locus YLR268W, strain sec22, stronger effect = lower value 1.04 | locus YLR320W, strain mms22, stronger effect = lower value 0.974 | locus YLR330W, strain CHS5, stronger effect = lower value 1 | locus YLR342W, strain FKS1 (second series), stronger effect = lower value 1.01 | locus YLR342W, strain FKS1, stronger effect = lower value 0.976 | locus YLR357W, strain rsc2, stronger effect = lower value 0.995 | locus YLR370C, strain arc18, stronger effect = lower value 0.992 | locus YLR371W, strain rom2, stronger effect = lower value 1.02 | locus YLR384C, strain iki3, stronger effect = lower value 0.983 | locus YLR418C, strain cdc73, stronger effect = lower value 1.01 | locus YML016C, strain PPZ1, stronger effect = lower value 1.01 | locus YML032C, strain rad52, stronger effect = lower value 0.989 | locus YML120C, strain ndi1, stronger effect = lower value 0.968 | locus YML124C, strain tub3, stronger effect = lower value 1.01 | locus YMR058W, strain fet3, stronger effect = lower value 0.964 | locus YMR078C, strain ctf18, stronger effect = lower value 1.02 | locus YMR125W, strain sto1, stronger effect = lower value 0.972 | locus YMR129W, stronger effect = lower value 0.976 | locus YMR205C, strain PFK2, stronger effect = lower value 0.984 | locus YMR223W, strain ubp8, stronger effect = lower value 1 | locus YMR231W, strain pep5, stronger effect = lower value 0.972 | locus YMR263W, strain SAP30, stronger effect = lower value 1.01 | locus YMR307W, strain GAS1, stronger effect = lower value 0.994 | locus YNL067W, strain RPL9B, stronger effect = lower value 1.01 | locus YNL071W, strain lat1, stronger effect = lower value 0.989 | locus YNL183C, strain NPR1, stronger effect = lower value 0.953 | locus YNL209W, strain ssb2, stronger effect = lower value 0.983 | locus YNL233W, strain BNI4, stronger effect = lower value 1.01 | locus YNL248C, strain rpa49, stronger effect = lower value 0.98 | locus YNL250W, strain rad50, stronger effect = lower value 1.02 | locus YNL271C, strain bni1, stronger effect = lower value 1.02 | locus YNL298W, strain CLA4, stronger effect = lower value 1.02 | locus YNL307C, strain MCK1, stronger effect = lower value 1.02 | locus YNL322C, strain KRE1 (second series), stronger effect = lower value 0.969 | locus YNR049C, strain mso1, stronger effect = lower value 0.963 | locus YNR052C, strain pop2, stronger effect = lower value 0.999 | locus YOL012C, strain htz1 0.956 | locus YOL147C, strain pex11, stronger effect = lower value 1.02 | locus YOR001W, strain rrp6, stronger effect = lower value 1 | locus YOR061W, strain CKA2, stronger effect = lower value 1.01 | locus YOR069W, strain VPS5, stronger effect = lower value 1.01 | locus YOR070C, strain gyp1, stronger effect = lower value 0.962 | locus YOR080W, strain dia2, stronger effect = lower value 0.972 | locus YOR083W, strain WHI5, stronger effect = lower value 0.981 | locus YOR106W, strain vam3, stronger effect = lower value 1 | locus YOR136W, strain idh2, stronger effect = lower value 1.03 | locus YOR144C, strain elg1, stronger effect = lower value 1.02 | locus YOR184W, strain ser1, stronger effect = lower value 1.01 | locus YOR231W, strain MKK1, stronger effect = lower value 0.997 | locus YOR265W, strain rbl2, stronger effect = lower value 0.989 | locus YOR270C, strain vph1, stronger effect = lower value 1.03 | locus YOR290C, strain snf2, stronger effect = lower value 0.992 | locus YOR316C, strain cot1, stronger effect = lower value 1.01 | locus YPL051W, strain arl3, stronger effect = lower value 0.992 | locus YPL055C, strain LGE1, stronger effect = lower value 1.01 | locus YPL078C, strain atp4, stronger effect = lower value 0.982 | locus YPL106C, strain sse1, stronger effect = lower value 0.961 | locus YPL240C, strain hsp82, stronger effect = lower value 1.01 | locus YPL241C, strain CIN2, stronger effect = lower value 1.02 | locus YPL256C, strain CLN2, stronger effect = lower value 0.992 | locus YPR119W, strain clb2, stronger effect = lower value 1.01 | locus YPR141C, strain kar3, stronger effect = lower value 1.01 | locus YPR163C, strain tif3, stronger effect = lower value 1.03 | locus YPR167C, strain met16, stronger effect = lower value 1.01 | strain wtn01, stronger effect = lower value 1.05
